# Rows were chosen to be rich in hits. Some 19% of all compounds tested hit in one or more screens of this group.
# IL-1B inflam inh – blocks inflammasome-driven IL-1 beta release; THP-1 LPS/ATP IL-1B secretion, AlphaLISA, 16 h; hits give low values; activity change, % at 57.5 µM; 360,000 compounds, 4.7% hits; in the data active means activity change below about -50%; inconclusive means mostly about -30% to -49%; further: on the % scale 0 is the no-effect control and ±100 the full control effect
#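 THP-1 cells pretreated 1 hr with compounds (up to 57.5 uM final), then stimulated with LPS (250 ng/mL final) plus ATP (1.25 mM final); secreted IL-1B measured by AlphaLISA after 16 hr, decreased signal indicating inhibition.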
# TDP1 cell CPT – growth inhibition of DT40 Tdp1-/-;hTDP1 cells with camptothecin (screen for TDP1 inhibitors). AID 686979. chicken DT40 Tdp1-/-;hTDP1 cells + 20 nM CPT, ATP luminescence, 48 h. 420,000 compounds, 12% hits. Potency, µM (series often up to 46.2 µM), for inactives: at the highest dose activity change, negative = growth inhibition, most hits filed as inhibitors; further: potency means the concentration at half of the fitted maximal effect; on the % scale 0 is the no-effect control and ±100 the full control effect; nearly all actives have a fitted effect of over 55% in size
#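 Chicken DT40 Tdp1-/- cells complemented with human TDP1, 400 cells/well, exposed to compounds plus 20 nM camptothecin for at least 48 h at 37 C; viability read as ATP content by CellTiter-Glo luminescence.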
# DT40 TDP1 no CPT – qHTS for Inhibitors of human tyrosyl-DNA phosphodiesterase 1 (TDP1): qHTS in cells in absence of CPT. 420,000 compounds, 15% hits. DT40 Tdp1-/- hTDP1 cells, no CPT, ATP luminescence, 48 h. Potency, µM (series often up to 46.2 µM), for inactives: top-dose activity change, negative = growth inhibition, most hits filed as inhibitors. AID 686978, 2013; further: potency means the concentration at half of the fitted maximal effect; on the % scale 0 is the no-effect control and ±100 the full control effect; nearly all actives have a fitted effect of over 55% in size
#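 No-CPT arm: Tdp1-/-;hTDP1 DT40 cells (400/well) plus compounds, incubated ≥48 hr at 37 °C. Readout CellTiter-Glo luminescence.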
# TGFb inhibitor – TGF-b pathway inhibition. HepG2 CAGA-GFP TGF-b/SMAD3 reporter, GFP fluorescence, 18 h; TGF-beta stimulated, 500 pg/mL final. Potency, µM (highest dose often 46.1 µM), inactives show top-dose activity, negative = inhibition, usual class: inhibitors. 410,000 compounds, 1.2% hits; further: potency means the concentration at half of the fitted maximal effect; on the % scale 0 is the no-effect control and ±100 the full control effect; nearly all actives have a fitted effect of over 65% in size
#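 HEPG2 CAGA-GFP reporter cells (1000/well, DMEM with 1% FBS) received compounds, then recombinant TGF-beta at 500 pg/mL final for 18 hours at 37 degrees C. Per-cell GFP summed per well was normalised to unstimulated and stimulated DMSO controls before curve fitting.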
# TDP1 inh – TDP1 (human) enzyme inhibition. Potency, µM (titrated, usually from 130 µM), without a hit: at the top dose activity change, negative = inhibition, most hits filed as inhibitors. 350,000 compounds, 0.28% hits. recombinant TDP1, AlphaScreen DNA substrate cleavage. Q9NUW8; further: potency means the concentration at half of the fitted maximal effect; on the % scale 0 is the no-effect control and ±100 the full control effect; nearly all actives have a fitted effect of over 40% in size
# Target sequence (Q9NUW8 whole entry, looked up): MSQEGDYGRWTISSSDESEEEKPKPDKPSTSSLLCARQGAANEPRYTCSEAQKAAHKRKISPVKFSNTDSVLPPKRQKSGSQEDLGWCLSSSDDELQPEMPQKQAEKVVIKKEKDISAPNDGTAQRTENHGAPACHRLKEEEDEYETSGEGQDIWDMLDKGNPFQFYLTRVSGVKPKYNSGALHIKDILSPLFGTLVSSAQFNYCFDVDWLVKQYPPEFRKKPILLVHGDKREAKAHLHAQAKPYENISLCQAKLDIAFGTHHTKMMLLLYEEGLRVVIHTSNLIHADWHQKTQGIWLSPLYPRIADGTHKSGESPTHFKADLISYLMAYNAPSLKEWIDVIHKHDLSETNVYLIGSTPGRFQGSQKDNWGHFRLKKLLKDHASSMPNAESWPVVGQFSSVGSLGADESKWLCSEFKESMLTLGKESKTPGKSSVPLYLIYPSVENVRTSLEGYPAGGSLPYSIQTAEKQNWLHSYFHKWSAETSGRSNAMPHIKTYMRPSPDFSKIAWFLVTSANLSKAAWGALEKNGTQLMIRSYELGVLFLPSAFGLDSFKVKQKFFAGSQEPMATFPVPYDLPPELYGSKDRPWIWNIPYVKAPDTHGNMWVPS
#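 Here, a 5' biotin and 3' phosphotyrosine-FITC DNA oligonucleotide reports Tdp1 activity: intact substrate bridges AlphaScreen beads, while cleavage leaves a 3' phosphate and drops signal. All incubations at room temperature.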
# HepG2 tox – HepG2 cytotoxicity, counter-screen for TGF-b inhibitors; 410,000 compounds, 0.76% hits; Potency, µM (top dose mostly 46.1 µM), without a hit: top-dose activity change, negative = cytotoxicity, most hits filed as cytotoxic; HepG2 CAGA-GFP viability, ATP luminescence, 18 h; further: potency means the concentration at half of the fitted maximal effect
#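 CellTiter-Glo luminescence gave cytotoxicity after 18 hours at 37 degrees C. The cells were HepG2 CAGA-GFP in 1% FBS DMEM, stimulated with 500 pg/mL TGF-beta after compound addition. %Activity was normalised to no-cell wells (complete cell-killing) and DMSO (no toxicity), and curves were fitted and classified.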
# The depositor's hits bear a star; ? = inconclusive; / = no result given; [ ] = another dose, or the depositor's remark. Unless noted, the call rests on the fitted dose curve; in most records, active means well fitted curve in the direction sought with a large enough effect; inconclusive means small, poorly fitted or top-dose-only effect, or another doubt; inactive means no such curve, though single readings can be large; an effect the other way counts as inactive or inconclusive.
SMILES,IL-1B inflam inh,TDP1 cell CPT,DT40 TDP1 no CPT,TGFb inhibitor,TDP1 inh,HepG2 tox
COC(=O)N1C2CC(=O)O[C@@H]3c4cc5c(cc4[C@]1(C)[C@@]3(Br)c1ccccc12)OCO5,/,/,/,/,-12%[12.3 µM],/
O=C(Nc1cccc(Cl)c1)c1ccc2nc(Cc3ccccc3)oc2c1,/,21µM*,21µM*,?,3%,-47%
CCN1C(=O)N[C@@H](c2cccc(C(F)(F)F)c2)C(C(=O)OC)=C1C,6,16µM*,?,0%,1%[21 µM],-7%
O=C1NC[C@H](Cc2ccccc2)N(CC2CCN(CCCC3CCCC3)CC2)C1=O,-14,-12%,-17%,-13%,/,-6%
CC1=CC2=NC(=O)/C(=C\c3cc(C)n(-c4ccccc4F)c3C)C(=N)N2O1,-22,-17%,29µM*,6%,-1%,-8%
COc1cccc(CN2CCC2(C)C(=O)Nc2ccc(Cl)c(Cl)c2)c1F (centres undefined),-3,21µM*,?,-30%,/,-13%
COc1ccc(OCCN2CCCC2)cc1Nc1nnc(Cl)c(Nc2ccccc2S(C)(=O)=O)n1,19,?,?,-11%,/,-55%
CCCCNc1c(-c2ccc(SC(C)CC)cc2)nc2cnccn12 (centres undefined),-72*,9.2µM*,8.2µM*,?,0%,-98%
CC(C)(C)OC(=O)NCc1ccc(NC(=O)c2nc[nH]c2C(=O)N[C@@H](Cc2ccccc2)C(=O)OC(C)(C)C)cc1,?,15µM*,12µM*,?,11%,0%
O=C(CNC(=O)c1ccccc1)N/N=C/c1ccc([N+](=O)[O-])o1,17,9.2µM*,23µM*,?,5%,-94%
Cc1ccccc1-c1oc(C)c(C)[n+]1[O-],13,8%,6%,12%,2%,-22%
COc1ccccc1CNC(=O)CSC1=NCCS1,-17,?,?,1%,10%,4%
CCOC(=O)c1ccc(NC(=O)CSc2nc3ncccc3[nH]2)cc1,-13,?,21µM*,-6%,5%,5%
COc1ccc2oc(=O)c(C(C)=O)cc2c1,8,5%,-2%,34%,-2%,1%
Cc1ccc(Cl)cc1N1CCN(C(=O)CCSCc2ccccc2F)CC1,/,?,23µM*,?,13%,-44%
Cc1cccc(C)c1NC(=S)N(CCN1CCCCCC1)Cc1ccco1,-21,?,18µM*,-14%,0%,5%
Cc1noc(/C=C/c2cccs2)c1S(=O)(=O)N1CCC(C(=O)NCc2ccccc2Cl)CC1,/,-1%,-28%,-6%,0%,-23%
COc1ccccc1-c1nc(S(=O)(=O)c2ccccc2)c(N2CCC(C)CC2)o1,/,23µM*,3.7µM*,?,6%,-2%
CCOC(=O)C1CCCN(C(=O)Cn2ncc3c([nH]c4ccc(C)cc43)c2=O)C1 (centres undefined),-15,?,?,-6%,4%,0%
CCOc1ccc2nnc(-c3ccc(Br)cc3)n2n1,11,?,15µM*,?,2%,-5%
O=C(Nc1ccccc1)C(Cl)C(=O)c1ccccc1 (centres undefined),?,6.5µM*,8.2µM*,-34%,/,-119%
Fc1cccc(/C=N/Nc2nncc3ccccc23)c1,-6,?,?,-6%,/,-39%
CC[C@@H]1CCCCc2ccccc2[C@@H](C(=O)C[C@@H](O)CC(C)=O)OC1=O,-8,-14%,-19%,-32%,0%,-23%
CCOC(=O)c1c(-c2ccc(F)cc2)csc1NC(=O)C1CCCO1 (centres undefined),0,-14%,?,-9%,-7%,1%
CCOC(=O)c1c(C)oc2nc(C)nc(NCCc3ccc(OCC)cc3)c12,/,6.5µM*,5.2µM*,?,2%,-22%
SMILES,IL-1B inflam inh,TDP1 cell CPT,DT40 TDP1 no CPT,TGFb inhibitor,TDP1 inh,HepG2 tox
COc1ccc(-c2sc(Nc3ccccc3)n[n+]2-c2ccc(F)cc2)c(OC)c1OC,-13,?,13µM*,-2%,/,-12%
COc1ccc(CCCc2nnc(SCC(=O)Nc3ccc(C)cc3)o2)cc1,/,-16%,-15%,-2%,/,-13%
O=c1[nH]c(CCl)nc2cc(-c3ccc(F)cc3)sc12,-102*,5.2µM*,4.1µM*,?,4%[0.0935 µM],11µM*
COc1ccc(C(=O)Nc2nc3ccccc3s2)cc1,-12,-19%,?,?,/,-41%
COC(=O)c1ccccc1S(=O)(=O)Oc1ccc(-c2ccc(C(=O)O)cc2)cc1,-99*,3%,-2%,-5%,/,-30%
Cc1nc2c(-c3ccc(F)cc3)c(C)nn2c(C)c1CCC(=O)NC(C)CCc1ccco1 (centres undefined),?,23µM*,23µM*,?,-3%,-9%
CSc1cccc(CN2CCCC(CO)(Cc3cccc(Cl)c3)C2)c1 (centres undefined),-8,-5%,12%,1%,7%,-2%
CC(=O)c1c(C)[nH]c2ccc(OCC(O)CNCCc3ccccc3)cc12 (centres undefined),/,?,16µM*,-3%,/,-7%
Cc1cc(C)c(NC(=O)CCn2c(=O)c3cccn3c3cccnc32)c(C)c1,/,?,-26%,-2%,5%,-3%
CCOC(=O)[C@]12CCCC=C1N(CCc1ccc(OC)c(OC)c1)C(=O)[C@H](CC(=O)NCCCCc1ccccc1)C2,-57*,?,16µM*,/,/,/
COc1ccc(-c2cc(C(F)(F)F)n3nc(C(=O)N4CCCCC4)cc3n2)cc1,-53*,16µM*,23µM*,-1%,-3%,5%
CCCCCCn1c(CN2CCCCC2CC)nc2c1c(=O)n(C)c(=O)n2C (centres undefined),23,23µM*,13µM*,2%,-2%,-16%
CCOC(=O)c1ccc(-c2c(-c3cc(OC)c(OC)c(OC)c3)noc2C)cc1F,42,1.6µM*,1µM*,11µM*,/,1%
CCCN1Cc2cccc(C(=O)Nc3ccc(-c4nc5ccccc5[nH]4)cc3)c2C1=O,-10,?,18µM*,-12%,0%,-25%
